In PubChem BioAssay (NCATS) one finds Potency and activity change, negative = inhibition data, which are given here for 40 compounds.

Unmarked numbers belong to inactive results. Records with an inconclusive call do not appear. Active and inactive are the calls of the source. Unless noted, no stated cut-off is given here; in the data, active means potency below about 10 µM; inactive means the rest.

Sequence of Lysosomal acid glucosylceramidase (Homo sapiens) (P04062 whole entry, looked up): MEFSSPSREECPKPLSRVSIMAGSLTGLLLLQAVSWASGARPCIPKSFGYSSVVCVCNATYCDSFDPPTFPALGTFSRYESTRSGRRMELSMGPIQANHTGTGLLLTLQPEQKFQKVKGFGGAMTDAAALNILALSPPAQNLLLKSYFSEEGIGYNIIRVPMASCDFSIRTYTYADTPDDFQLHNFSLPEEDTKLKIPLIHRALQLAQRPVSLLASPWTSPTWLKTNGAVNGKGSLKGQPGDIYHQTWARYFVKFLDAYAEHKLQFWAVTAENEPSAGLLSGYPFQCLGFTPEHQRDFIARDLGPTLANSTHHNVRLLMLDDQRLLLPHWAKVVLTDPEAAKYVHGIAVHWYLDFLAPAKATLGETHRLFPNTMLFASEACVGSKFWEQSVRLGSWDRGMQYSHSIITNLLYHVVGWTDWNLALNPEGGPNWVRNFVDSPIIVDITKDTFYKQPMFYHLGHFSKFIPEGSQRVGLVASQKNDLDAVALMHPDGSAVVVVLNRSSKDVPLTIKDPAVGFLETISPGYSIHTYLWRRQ

One experiment addresses Lysosomal acid glucosylceramidase (Homo sapiens) (UniProt P04062). Put plainly: Glucocerebrosidase-p2 (AID 348). Further: potency means the concentration at half of the fitted maximal effect. Particulars: purified GBA, blue fluorogenic substrate, 40 min. In outline: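 Compounds titrated from 0.6 nM upwards against 0.2 nM enzyme in pH 5.9 citric acid/KH2PO4, taurocholate, tween-20; blue fluorogenic substrate 80 uM, 40 min room temperature, stopped and read Ex 365/Em 440 for AC50.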
Take `COCCn1c(=O)cnc2cnc(OCc3ccccc3)nc21`: the Potency was greater than 11.4 µM.

In the case of `COc1ccc(NC(=O)N2CC3(CCN(C(=O)c4cccc(F)c4)CC3)C2)cc1`, the Potency is greater than 11.4 µM.

For `COc1ccc(C(=O)N2CCC[C@@]3(CCN(Cc4ccccc4OC)C3)C2)cc1`, the Potency was greater than 11.4 µM.

Turning to `Cc1nc2cnc(OCc3ccccc3)nc2n(CCC#N)c1=O`, the Potency is greater than 11.4 µM.

As for `Cc1cnc(CNc2ncnc3ccc(-c4ccccc4C#N)cc23)cn1`, the Potency is greater than 11.4 µM.

In the case of `COC(=O)N1CCC2(CCN(C(=O)Nc3ccc(OC)cc3)CC2)CC1`, the Potency is greater than 11.4 µM.

Turning to `O=c1c(-c2cccc(F)c2)nc2cncnc2n1Cc1ccccc1`, the Potency is greater than 11.4 µM.

As to `COc1ccc(C(=O)N2CCC3(CC2)CCN(c2cccc(-c4ccccc4)c2)CC3)cc1`, the Potency was greater than 11.4 µM.

In the case of `COc1ccc(Oc2ncc3ncc(=O)n(Cc4cccc(OC)c4)c3n2)cc1`, the Potency was greater than 11.4 µM.

For the compound `COCC(=O)N1CCC2(CCN(Cc3cc(C(F)(F)F)cc(C(F)(F)F)c3)CC2)CC1`, the Potency is greater than 11.4 µM.

With `O=C(c1csnn1)N1CCC2(CCCN(c3ncccn3)C2)CC1`, the Potency was greater than 11.4 µM.

Take `O=C(Nc1ccccc1)N1CCC2(CCNCC2)CC1`: the Potency was greater than 11.4 µM.

With `COc1ccccc1CCn1c(=O)c(C)nc2cncnc21`, the Potency was greater than 11.4 µM.

With `N#Cc1ccc(CN2CC3(CCN(C(=O)c4csnn4)CC3)C2)cc1`, the Potency is greater than 11.4 µM.

In the case of `COc1ccc(Oc2ncc3nc(C)c(=O)n(C4CC4)c3n2)cc1`, the Potency is greater than 11.4 µM.

Turning to `COCCn1c(=O)c(-c2ccc(OC)cc2)nc2cnc(Oc3ccc(OC)cc3)nc21`, the Potency is greater than 11.4 µM.

`COc1ccc(C(=O)N2CCC[C@@]3(CCN(C)C3)C2)cc1`: the Potency was greater than 11.4 µM.

For `N#Cc1cccc(NC(=O)N2CC[C@@]3(CCCN(C(=O)c4csnn4)C3)C2)c1`, the Potency was greater than 11.4 µM.

For the compound `COc1ccc(-n2c(=O)c(-c3ccc(F)cc3)nc3cnc(OC)nc32)cc1`, the Potency was greater than 11.4 µM.

As for `COc1cccc(Cn2c(=O)c(-c3cccs3)nc3cnc(Nc4ccccc4)nc32)c1`, the Potency is greater than 11.4 µM.

Consider `COc1cccc(Cn2c(=O)c(-c3cccc(F)c3)nc3cncnc32)c1`, for which the Potency is greater than 11.4 µM.

With `CS(=O)(=O)N1CCC2(CCCN(Cc3cc(C(F)(F)F)cc(C(F)(F)F)c3)C2)CC1`, the Potency is greater than 11.4 µM.

As for `N#Cc1ccc(CN2CC[C@@]3(CCCN(C(=O)c4ccco4)C3)C2)cc1`, the Potency was greater than 11.4 µM.

As to `O=c1c(-c2cccc(Cl)c2)nc2cncnc2n1Cc1ccc(F)cc1`, the Potency was greater than 11.4 µM.

As to `Cc1cccc(CNc2ncncc2-c2cccc(NS(C)(=O)=O)c2)c1`, the Potency was greater than 11.4 µM.

Regarding `CC(=O)N1CCC2(CC1)CCN(C(=O)Nc1cccc(C#N)c1)CC2`, the Potency is greater than 11.4 µM.

With `COc1cccc(Cn2c(=O)c(-c3cccc(Cl)c3)nc3cncnc32)c1`, the Potency is greater than 11.4 µM.

Consider `O=c1c(-c2ccc(Cl)cc2)nc2cncnc2n1Cc1ccccc1`, for which the Potency was greater than 11.4 µM.

On to `COc1ccc(-c2nc3cnc(OC)nc3n(C3CC3)c2=O)cc1`, for which the Potency was greater than 11.4 µM.

In the case of `O=c1c(-c2ccc(F)c(F)c2)nc2cncnc2n1Cc1ccc(F)cc1`, the Potency was greater than 11.4 µM.

Take `O=C(c1cccc(F)c1)N1CCC2(CC1)CN(C(c1ccccc1)c1ccccc1)C2`: the Potency was greater than 11.4 µM.

For the compound `COc1cccc(Cn2c(=O)c(-c3ccc(Cl)cc3)nc3cnc(N(C)C)nc32)c1`, the Potency was greater than 11.4 µM.

In the case of `O=C(Nc1cccc(F)c1)N1CCC2(CC1)CCN(C(=O)c1cccc(F)c1)CC2`, the Potency is greater than 11.4 µM.

Consider `COc1ccc(C(=O)N2CCC[C@@]3(CCN(C(=O)Nc4cccc(F)c4)C3)C2)cc1`, for which the Potency is greater than 11.4 µM.

As to `Cn1cccc1C(=O)N1CCC2(CC1)CN(C(=O)Nc1cccc(C#N)c1)C2`, the Potency is greater than 11.4 µM.

With `COC(=O)N1CCC[C@@]2(CCN(Cc3cc(C(F)(F)F)cc(C(F)(F)F)c3)C2)C1`, the Potency is greater than 11.4 µM.

Turning to `COc1cccc(Cn2c(=O)c(-c3ccc(F)c(F)c3)nc3cncnc32)c1`, the Potency is greater than 11.4 µM.

For `Cc1noc(C)c1C(=O)N1CCC2(CCCN(c3ncccn3)C2)CC1`, the Potency is greater than 11.4 µM.

Consider `O=c1c(-c2ccc(F)cc2)nc2cnc(Nc3ccccc3)nc2n1C1CC1`, for which the Potency is greater than 11.4 µM.

Consider `COc1ccc(-c2nc3cnc(OC)nc3n(Cc3cccc(OC)c3)c2=O)cc1`, for which the Potency was greater than 11.4 µM.

Test system in a further experiment: not listed separately
Briefly: AP1 Signaling Pathway (AID 357; active means well fitted curve in either direction with a large enough effect, not every such curve was filed as active; further: on the % scale 0 is the no-effect control and ±100 the full control effect). Particulars: ME-180 (cervical carcinoma) AP-1-bla reporter, EGF-induced, beta-lactamase ratio, 5 h; at 7.69 µM (top of the series) unless noted. In outline:
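ME-180 cells with beta-lactamase reporter under AP-1 response element, stimulated with EC50 EGF; compounds tested in titration series, 5 h at 37 °C. CCF4 substrate added 2.5 h at room temperature; 460/530 nm emission ratio gave %activity and AC50.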
Regarding `COCCn1c(=O)cnc2cnc(OCc3ccccc3)nc21`, the activity change, negative = inhibition was -3.32%.

For the compound `COc1ccc(NC(=O)N2CC3(CCN(C(=O)c4cccc(F)c4)CC3)C2)cc1`, the activity change, negative = inhibition is -7.57%.

Take `COc1ccc(C(=O)N2CCC[C@@]3(CCN(Cc4ccccc4OC)C3)C2)cc1`: the activity change, negative = inhibition is 11.7%.

Regarding `Cc1nc2cnc(OCc3ccccc3)nc2n(CCC#N)c1=O`, the activity change, negative = inhibition was 2.98%.

`Cc1cnc(CNc2ncnc3ccc(-c4ccccc4C#N)cc23)cn1`: the activity change, negative = inhibition is 9.76%.

Consider `COC(=O)N1CCC2(CCN(C(=O)Nc3ccc(OC)cc3)CC2)CC1`, for which the activity change, negative = inhibition was -1.58%.

For the compound `O=c1c(-c2cccc(F)c2)nc2cncnc2n1Cc1ccccc1`, the activity change, negative = inhibition was -7.86%.

Regarding `COc1ccc(C(=O)N2CCC3(CC2)CCN(c2cccc(-c4ccccc4)c2)CC3)cc1`, the activity change, negative = inhibition is 10.6%.

With `COc1ccc(Oc2ncc3ncc(=O)n(Cc4cccc(OC)c4)c3n2)cc1`, the activity change, negative = inhibition is -25.4%.

Take `COCC(=O)N1CCC2(CCN(Cc3cc(C(F)(F)F)cc(C(F)(F)F)c3)CC2)CC1`: the activity change, negative = inhibition is 4.92%.

For `O=C(c1csnn1)N1CCC2(CCCN(c3ncccn3)C2)CC1`, the activity change, negative = inhibition is 5.51%.

Take `O=C(Nc1ccccc1)N1CCC2(CCNCC2)CC1`: the activity change, negative = inhibition is -1.92%.

`COc1ccccc1CCn1c(=O)c(C)nc2cncnc21`: the activity change, negative = inhibition is -13.2%.

Turning to `N#Cc1ccc(CN2CC3(CCN(C(=O)c4csnn4)CC3)C2)cc1`, the activity change, negative = inhibition is -0.499%.

As for `COc1ccc(Oc2ncc3nc(C)c(=O)n(C4CC4)c3n2)cc1`, the activity change, negative = inhibition is -0.17%.

`COCCn1c(=O)c(-c2ccc(OC)cc2)nc2cnc(Oc3ccc(OC)cc3)nc21`: the activity change, negative = inhibition was -20.1%.

Take `COc1ccc(C(=O)N2CCC[C@@]3(CCN(C)C3)C2)cc1`: the activity change, negative = inhibition is 10.5%.

For the compound `N#Cc1cccc(NC(=O)N2CC[C@@]3(CCCN(C(=O)c4csnn4)C3)C2)c1`, the activity change, negative = inhibition is -20.4%.

As to `COc1ccc(-n2c(=O)c(-c3ccc(F)cc3)nc3cnc(OC)nc32)cc1`, the activity change, negative = inhibition is -6.43%.

Consider `COc1cccc(Cn2c(=O)c(-c3cccs3)nc3cnc(Nc4ccccc4)nc32)c1`, for which the activity change, negative = inhibition is -5.18%.

`COc1cccc(Cn2c(=O)c(-c3cccc(F)c3)nc3cncnc32)c1`: the activity change, negative = inhibition was -9.03%.

Take `CS(=O)(=O)N1CCC2(CCCN(Cc3cc(C(F)(F)F)cc(C(F)(F)F)c3)C2)CC1`: the activity change, negative = inhibition was 20%.

With `N#Cc1ccc(CN2CC[C@@]3(CCCN(C(=O)c4ccco4)C3)C2)cc1`, the activity change, negative = inhibition is 0.694%.

Turning to `O=c1c(-c2cccc(Cl)c2)nc2cncnc2n1Cc1ccc(F)cc1`, the activity change, negative = inhibition was -7.68%.

For `Cc1cccc(CNc2ncncc2-c2cccc(NS(C)(=O)=O)c2)c1`, the activity change, negative = inhibition was -5.04%.

Regarding `CC(=O)N1CCC2(CC1)CCN(C(=O)Nc1cccc(C#N)c1)CC2`, the activity change, negative = inhibition was 4.49%.

As for `COc1cccc(Cn2c(=O)c(-c3cccc(Cl)c3)nc3cncnc32)c1`, the activity change, negative = inhibition is -20.4%.

As for `O=c1c(-c2ccc(Cl)cc2)nc2cncnc2n1Cc1ccccc1`, the activity change, negative = inhibition was -10.4%.

Turning to `COc1ccc(-c2nc3cnc(OC)nc3n(C3CC3)c2=O)cc1`, the activity change, negative = inhibition is -14.2%.

As for `O=c1c(-c2ccc(F)c(F)c2)nc2cncnc2n1Cc1ccc(F)cc1`, the activity change, negative = inhibition was 2.91%.

In the case of `O=C(c1cccc(F)c1)N1CCC2(CC1)CN(C(c1ccccc1)c1ccccc1)C2`, the activity change, negative = inhibition is 16.8%.

Consider `COc1cccc(Cn2c(=O)c(-c3ccc(Cl)cc3)nc3cnc(N(C)C)nc32)c1`, for which the activity change, negative = inhibition is 122% [activator] (active).

As to `O=C(Nc1cccc(F)c1)N1CCC2(CC1)CCN(C(=O)c1cccc(F)c1)CC2`, the activity change, negative = inhibition is -7.86%.

For `COc1ccc(C(=O)N2CCC[C@@]3(CCN(C(=O)Nc4cccc(F)c4)C3)C2)cc1`, the activity change, negative = inhibition was -10.8%.

For `Cn1cccc1C(=O)N1CCC2(CC1)CN(C(=O)Nc1cccc(C#N)c1)C2`, the activity change, negative = inhibition was -22.3%.

Take `COC(=O)N1CCC[C@@]2(CCN(Cc3cc(C(F)(F)F)cc(C(F)(F)F)c3)C2)C1`: the activity change, negative = inhibition is -12.5%.

As to `COc1cccc(Cn2c(=O)c(-c3ccc(F)c(F)c3)nc3cncnc32)c1`, the activity change, negative = inhibition is -5.97%.

Turning to `Cc1noc(C)c1C(=O)N1CCC2(CCCN(c3ncccn3)C2)CC1`, the activity change, negative = inhibition is -6.23%.

`O=c1c(-c2ccc(F)cc2)nc2cnc(Nc3ccccc3)nc2n1C1CC1`: the activity change, negative = inhibition is -14%.

On to `COc1ccc(-c2nc3cnc(OC)nc3n(Cc3cccc(OC)c3)c2=O)cc1`, for which the activity change, negative = inhibition is -4%.
